ATXN viability = cell viability loss in ATXN counter-screen; 400,000 compounds, 0.49% hits; S2 cells (HEK-293 line with an ATXN2-luciferase reporter) viability, CellTiter-Fluor protease fluorescence, 24 h; AID 651635; Potency, µM (doses to about 56.7 µM), hits mostly cytotoxic; further: nearly all actives have a fitted effect of over 40% in size
HT1080NT lethal = kills 2HG-producing HT-1080-NT fibrosarcoma cells; Potency, µM (doses to about 46.1 µM), without a hit: at the top dose activity, negative = less viability, most hits filed as cytotoxic; HT-1080-NT fibrosarcoma viability, CellTiter-Glo ATP luminescence, 48 h; 360,000 compounds, 1.6% hits; AID 686970;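 further: NT is the 2HG producing partner of a matched IDH1 knockdown line; 0% = DMSO-treated cells and -100% = media-only wells without cells; nearly all actives have a fitted effect of over 55% in size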
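Luminescent CellTiter-Glo readout after 48 hours of compound exposure at 37 degrees C defined viability of HT-1080-NT cells. Activity was normalized to DMSO wells and cell-free media wells; concentration-response curves were fitted and assigned curve classes.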
KB-3-1 cytotox = KB-3-1 parental cell cytotoxicity | AID 1347075 | 400,000 compounds, 1.4% hits | Potency, µM (series often up to 46.1 µM), hits mostly cytotoxic | KB-3-1 viability, CellTiter-Glo ATP luminescence, 72 h; further: on the % scale 0 is the no-effect control and ±100 the full control effect; nearly all actives have a fitted effect of over 60% in size
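Cytotoxicity measured as CellTiter-Glo luminescence after 72 h at 37 C. Compound titrations were pinned onto drug-naive KB-3-1 parental adenocarcinoma cells grown in DMEM with 10% FBS, and normalized data fitted to concentration-response curves.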
HT1080 IDH1KD tx = HT-1080 IDH1 knockdown cell toxicity (counter line); HT-1080 IDH1 knockdown viability, ATP luminescence, 48 h; Potency, µM (highest dose often 46.1 µM), inactives show top-dose activity, negative = toxicity, most hits filed as cytotoxic; 360,000 compounds, 2% hits;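 further: 0% = DMSO wells and -100% = cell-free medium wells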
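% activity derives from luminescence (CellTiter-Glo), normalised to DMSO and no-cell wells. HT-1080-IDH1KD cells, 750/well, had 48 h compound exposure at 37 °C.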
KB-V1 MDR tox = kills drug-selected multidrug resistant KB-V1 cells. KB-V1 MDR cells viability, CellTiter-Glo, 72 h. Potency, µM (doses to about 46.1 µM), hits mostly cytotoxic. 400,000 compounds, 3.4% hits; further: on the % scale 0 is the no-effect control and ±100 the full control effect; nearly all actives have a fitted effect of over 60% in size
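Cells of the MDR subline KB-V1 are plated, dosed with compound at multiple concentrations, and incubated 72 h at 37 degrees C; CellTiter-Glo is then added and luminescence read after 10 min.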
ATXN2 expr inh = ATXN2 expression inhibition. HEK-293 ATXN2-luciferase reporter, luminescence, 24 h. AID 1745845. 360,000 compounds, 0.72% hits. Potency, µM (top dose mostly 57 µM), inactives show at the top dose activity change, negative = inhibition, hits mostly inhibitors; further: on the % scale 0 is the no-effect control and ±100 the full control effect; nearly all actives have a fitted effect of over 55% in size
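qHTS (up to 57 uM final) was run with 24 h compound exposure of reporter cells at 37 °C. Each well was multiplexed: SteadyGlo luminescence measured ATXN2-luciferase expression after a fluorogenic Gly-Phe-AFC viability readout (25 uM final).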
Starred values were filed as active, the others as inactive; [ ] = remark or other dose. Compounds with a hit are over-represented: about 6.2% of the library has one in this group of screens. The call rests on the fitted dose curve; in most records, active means well fitted curve in the direction sought with a large enough effect; inconclusive means small, poorly fitted or top-dose-only effect, or another doubt; inactive means no such curve, though single readings can be large; an effect the other way counts as inactive or inconclusive. Potency means the concentration at half of the fitted maximal effect.

For O=C(/C=C\c1ccco1)Oc1cccc2cccnc12 the results were ATXN viability inactive, HT1080NT lethal inconclusive, KB-3-1 cytotox inconclusive, HT1080 IDH1KD tx 14.6µM* and KB-V1 MDR tox inactive.
C[C@H]1C[C@H](O)c2ccsc2S1(=O)=O was read as ATXN viability inactive and ATXN2 expr inh 7.3%.
Screening Cc1c(C(=O)NCc2ccccc2Cl)sc2ncnc(NCC3CCCO3)c12 (stereo not given) returned ATXN viability inactive.
CN(C)c1ccc(/C=N/NC(=O)c2ccccc2Cl)cc1 was read as ATXN viability inactive, HT1080NT lethal 11.6µM*, KB-3-1 cytotox inconclusive, HT1080 IDH1KD tx 8.2µM*, KB-V1 MDR tox inconclusive and ATXN2 expr inh 15.4%.
`CN(C)c1nc(N)nc(CSc2nc3cc(Cl)ccc3o2)n1` gave ATXN viability inactive, HT1080NT lethal 5.9%, KB-3-1 cytotox inactive, HT1080 IDH1KD tx 23.4%, KB-V1 MDR tox inactive and ATXN2 expr inh 56.8%.
Screening CN(C)CC=CC(=O)Nc1cc2c(Nc3ccc(F)c(Cl)c3)ncnc2cc1O[C@H]1CCOC1 returned ATXN2 expr inh 27.3µM*.
Screening CCc1ccc(S(=O)(=O)c2nnn3c2nc(N(CC)Cc2ccccc2)c2cc(Cl)ccc23)cc1 returned ATXN viability inactive, KB-3-1 cytotox inactive, KB-V1 MDR tox inactive and ATXN2 expr inh 4.1%.
Screening C=CCc1cccc(CNc2nc3ccccc3n2C(C)C)c1O returned ATXN viability inconclusive, HT1080NT lethal inconclusive, KB-3-1 cytotox inactive, HT1080 IDH1KD tx 11.2µM*, KB-V1 MDR tox inconclusive and ATXN2 expr inh 31.6µM*.
`CCOC(=O)[C@]12CCC=C1N(Cc1ccc(Cl)cc1Cl)C(=O)[C@H](CC(=O)NCc1cccc3ccccc13)C2` gave ATXN viability inactive, HT1080NT lethal -27.0%, KB-3-1 cytotox inactive, HT1080 IDH1KD tx -23.0%, KB-V1 MDR tox inconclusive and ATXN2 expr inh 2.9%.
Screening Cc1cccn2c(=O)c3cc(C#N)c(=O)n(-c4nnc(SCc5ccc(F)cc5)s4)c3nc12 returned KB-3-1 cytotox inactive, KB-V1 MDR tox inactive and ATXN2 expr inh 1.5%.
For CCOc1ccccc1N1CCN(C(=O)Cc2ccc(S(=O)(=O)N3CCOCC3)s2)CC1 the results were ATXN viability inactive, HT1080NT lethal -3.4%, KB-3-1 cytotox inactive, HT1080 IDH1KD tx 1.4%, KB-V1 MDR tox 23.1µM* and ATXN2 expr inh -9.6%.
`Cc1ccccc1N1CCN(CCC(=O)Nc2ccc(F)cc2)CC1` gave ATXN viability inactive, HT1080NT lethal -0.4%, KB-3-1 cytotox inconclusive, HT1080 IDH1KD tx -2.5% and KB-V1 MDR tox 18.4µM*.
COCCCn1c(-c2ccc(S(=O)(=O)N3CCOCC3)cc2)csc1=Nc1ccccc1 was read as ATXN viability inconclusive, HT1080NT lethal -2.3%, KB-3-1 cytotox inconclusive, HT1080 IDH1KD tx -15.1%, KB-V1 MDR tox inactive and ATXN2 expr inh 31.6µM*.
`COc1ccc(Cn2c(C(=O)O)c(CNCCc3cccs3)c3ccc(C)cc32)cc1` gave ATXN viability 31.6µM*, KB-3-1 cytotox inactive, KB-V1 MDR tox inactive and ATXN2 expr inh inconclusive.
For CCOc1ccc(NC(=O)CSc2nnc3scc(-c4ccccc4)n23)cc1 the results were ATXN viability inactive, KB-3-1 cytotox inactive, KB-V1 MDR tox inactive and ATXN2 expr inh -11.5%.
For O=C(Cn1ncc(Cl)c(Cl)c1=O)NC1CCS(=O)(=O)C1 (stereo not given) the results were ATXN viability inactive, HT1080NT lethal -5.2%, KB-3-1 cytotox inactive, HT1080 IDH1KD tx 1.8%, KB-V1 MDR tox inactive and ATXN2 expr inh 0.9%.
`CCN(C(=O)Cn1nc(Cc2ccncc2)c2ccccc2c1=O)c1cccc(Cl)c1` gave ATXN viability inactive, KB-3-1 cytotox inactive, KB-V1 MDR tox inactive and ATXN2 expr inh -3.1%.
Screening O=C(NCC1Cc2cccc(-c3ncccn3)c2O1)C1CCOC1 (stereo not given) returned ATXN viability inactive.
Screening COc1ccccc1/C=C/C(=O)Oc1cccc2cccnc12 returned ATXN viability inconclusive, HT1080NT lethal 0.0%, KB-3-1 cytotox inactive, HT1080 IDH1KD tx 0.1% and KB-V1 MDR tox inactive.
`CN(C)S(=O)(=O)N1CCC(n2cnc3cccnc32)CC1` gave ATXN viability inactive, KB-3-1 cytotox inactive, KB-V1 MDR tox inactive and ATXN2 expr inh 3.8%.
Screening O=C(NCc1ccccc1F)C1CCCN1C(=O)NC1CCCCC1 (stereo not given) returned ATXN viability inconclusive, HT1080NT lethal -0.3%, KB-3-1 cytotox inactive, HT1080 IDH1KD tx 0.2%, KB-V1 MDR tox 20.6µM* and ATXN2 expr inh 2.9%.
For CCOC(=O)CSc1nc2ccccc2c(=O)n1CCN1CCOCC1 the results were ATXN viability inactive, HT1080NT lethal 5.9%, KB-3-1 cytotox inactive, HT1080 IDH1KD tx 0.7%, KB-V1 MDR tox 13µM* and ATXN2 expr inh 6.2%.
c1ccc(CN2CCC(N3CCN(Cc4ccc5c(c4)OCO5)CC3)CC2)cc1 was read as ATXN viability inactive, HT1080NT lethal 4.2%, KB-3-1 cytotox inactive, HT1080 IDH1KD tx 6.8%, KB-V1 MDR tox inconclusive and ATXN2 expr inh -2.6%.
Nc1c(S(=O)(=O)c2ccccc2)c2nc3ccccc3nc2n1CCN1CCOCC1 was read as ATXN viability inactive, HT1080NT lethal -5.1%, KB-3-1 cytotox inactive, HT1080 IDH1KD tx 6.9% and KB-V1 MDR tox inactive.
CCN1CCN(C(=S)NC(=O)c2cc(OC)c(OC)c(OC)c2)CC1 was read as ATXN viability inactive, HT1080NT lethal 4.1%, KB-3-1 cytotox inactive, HT1080 IDH1KD tx 5.0%, KB-V1 MDR tox inactive and ATXN2 expr inh -1.4%.
For COc1cc2ncnc(NCc3ccccc3)c2cc1OC the results were ATXN viability inactive, HT1080NT lethal 0.4%, KB-3-1 cytotox inactive, HT1080 IDH1KD tx -4.9%, KB-V1 MDR tox inconclusive and ATXN2 expr inh -10.0%.
C(#Cc1ccccc1)C[N+]1(CC#Cc2ccccc2)CCCCC1 was read as ATXN viability inconclusive, HT1080NT lethal inconclusive, KB-3-1 cytotox 18.4µM*, HT1080 IDH1KD tx inconclusive, KB-V1 MDR tox inactive and ATXN2 expr inh -17.8%[11.3 µM].

High-throughput results deposited in PubChem by National Center for Advancing Translational Sciences (NCATS).
